Screening data deposited in PubChem by National Center for Advancing Translational Sciences (NCATS).
VDR inh = Inhibitors of the vitamin D receptor (VDR): qHTS; Vitamin D3 receptor (Homo sapiens), P11473; VDR-SRC2-3 peptide fluorescence polarization, 2 h; Potency, µM, inactives show max response, negative = inhibition, actives largely listed as inhibitors; 0.93% of 400,000 active; note: potency is the fitted concentration of half-maximal effect; % is set by controls: 0 for no effect and ±100 for the full control effect
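Inhibition of the VDR/SRC2-3 peptide interaction is quantified by fluorescence polarization. Compounds (23 nl, pintool) incubate with the reagents for 2 hours at ambient room temperature.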
PLK1 PBD block = qHTS for Inhibitors of PLK1-PDB (polo-like kinase 1 - polo-box domain): Primary Screen. Serine/threonine-protein kinase PLK1 (Homo sapiens), P53350. 2.8% of 360,000 active. Potency, µM, for the others: max response, negative = inhibition, hits mostly inhibitors. Plk1 PBD binding of FITC phosphopeptide, fluorescence polarization. AID 720504, 2013; note: potency is the fitted concentration of half-maximal effect; series mostly up to about 57 µM; % is set by controls: 0 for no effect and ±100 for the full control effect; nearly all actives have a fitted effect of over 65% in size
Vif-APOBEC3G blk = qHTS for Inhibitors of Vif-A3G Interactions: qHTS | HeLa A3G-eYFP + Vif (tagged APOBEC3G with the HIV-1 protein that degrades it), YFP fluorescence, overnight | AID 602310, 2012 | Potency, µM (highest dose often 46.1 µM), without a hit: at the highest dose activity, negative = active, most hits filed as inhibitors | 0.076% of 410,000 active | DNA dC->dU-editing enzyme APOBEC-3G (Homo sapiens), Q9HC16; note: potency is the fitted concentration of half-maximal effect; % is set by controls: 0 for no effect and ±100 for the full control effect; nearly all actives have a fitted effect of over 60% in size
Target sequence (Q9HC16 whole entry, looked up): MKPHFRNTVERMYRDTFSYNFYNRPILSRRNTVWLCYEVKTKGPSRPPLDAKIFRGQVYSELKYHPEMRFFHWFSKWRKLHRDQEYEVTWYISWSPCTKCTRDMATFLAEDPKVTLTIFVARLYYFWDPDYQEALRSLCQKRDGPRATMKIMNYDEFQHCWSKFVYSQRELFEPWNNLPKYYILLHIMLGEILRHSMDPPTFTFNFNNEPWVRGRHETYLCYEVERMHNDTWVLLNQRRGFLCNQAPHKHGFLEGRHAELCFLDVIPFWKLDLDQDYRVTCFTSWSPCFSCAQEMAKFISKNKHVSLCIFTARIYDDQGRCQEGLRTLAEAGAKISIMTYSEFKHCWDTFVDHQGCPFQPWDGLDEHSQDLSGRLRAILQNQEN
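HeLa cells stably expressing Vif and C-terminally eYFP-tagged A3G, seeded overnight at 37 deg C, then exposed to compound by pintool overnight at 37 deg C. Rise in yellow fluorescence (Ex 488/Em 500-530, Acumen) marks blocked Vif-driven A3G degradation.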
Vif-APOBEC3F blk = qHTS for Inhibitors of Vif-A3F Interactions: qHTS. 0.2% of 390,000 active. Potency, µM (series often up to 46.1 µM), without a hit: top-dose activity, negative = active. HeLa A3F-eYFP + Vif (tagged APOBEC3F with the HIV-1 protein that degrades it), YFP fluorescence increase; note: potency is the fitted concentration of half-maximal effect; % of control where 0% means no effect; nearly all actives have a fitted effect of over 65% in size
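Fluorescence increase (Ex 488/Em 500-530) after overnight compound treatment at 37 deg C flags inhibition of Vif-driven A3F-eYFP loss in stable HeLa A3F-eYFP/Vif cells seeded overnight beforehand.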
TSHR antagonist = Antagonists of the Thyroid Stimulating Hormone Receptor: HTS campaign; Thyrotropin receptor (Homo sapiens), P16473; TSHR-expressing cells, TSH-stimulated cAMP HTRF, 2 h; active compounds read low; activity change, negative = inhibition, % at 11.5 µM; 0.2% of 330,000 active; AID 504810, 2011;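 active = activity change below a set negative limit, meaning inhibition stronger than a set level, cut at about -70% in these data; inconclusive = activity change between two set negative limits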; note: % is set by controls: 0 for no effect and ±100 for the full control effect
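Inhibition of cAMP made by TSHR-expressing cells under TSH stimulation (4nM final, EC80; 2 h, 37 deg C) is quantified with a one-step lysis HTRF kit, anti-cAMP cryptate versus cAMP-d2.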
Numbers without * were called inactive; ? = inconclusive; . = no result given. Hits are enriched below; roughly 3.1% of the tested compounds scored in any of these assays. Unless noted, calls come from the whole dose curve; as a rule, active = well fitted curve in the direction sought with a large enough effect; inconclusive = small, poorly fitted or top-dose-only effect, or another doubt; inactive = no such curve, though single readings can be large; an effect the other way counts as inactive or inconclusive.

SMILES	VDR inh	PLK1 PBD block	Vif-APOBEC3G blk	Vif-APOBEC3F blk	TSHR antagonist
CCCCCC(O)/C=C/C=C\CCCCCCCC(=O)O (stereo not given)	1.7%	.	.	.	.
Cc1ccccc1-c1nc(NC2CCNCC2)c2ccccc2n1	1.6%	.	.	.	.
CCn1cc(C(=O)NCCc2ccc(Cl)cc2)c(=O)c2cc(S(=O)(=O)N3CCC(C)CC3)ccc21	-5.4%	.	-0.7%	-0.4%	.
Cc1cnc(C(=O)Nc2ccc(C)c(S(=O)(=O)N(C)C)c2)cn1	?	23.8µM*	0.0%	13.8%	20.0
CN(CCOC(=O)/C=C/c1ccccc1)C(C)(C)C	-11.4%	1.2%	0.5%	6.0%	17.6
C#CCSc1nncn1C(=O)/C=C/c1ccccc1	?	23.8µM*	-6.1%	-6.1%	0.1
COc1ccccc1NS(=O)(=O)c1cc(NC(=O)c2sccc2C)ccc1N1CCCC1	89.1µM*	6.7µM*	3.6%	1.3%	-13.4
COC(=O)c1nc(NC(=O)C(C)(C)C)n[nH]1	9.2%	18.9µM*	0.2%	-0.6%	-6.2
CC(=O)Nc1ccc(S(=O)(=O)NC(C)C(=O)NC(C)c2ccccc2)cc1 (stereo not given)	-28.7%	11.9µM*	0.5%	8.5%	1.4
Cn1nc(-c2ccccc2)c2nc3ccccc3nc21	-0.8%	21.2µM*	-3.7%	-5.2%	-6.0
Cc1nc(SC2CC(=O)N(c3ccccc3)C2=O)n[nH]1 (stereo not given)	-0.5%	29.9µM*	0.8%	1.1%	21.4
Cc1cc(C)c(S(C)(=O)=O)c(Oc2ccc(F)cc2)n1	-23.1%	-9.3%	1.7%	-3.7%	20.2
Cc1ccc(S(=O)(=O)NNC(=O)C2COc3ccccc3O2)cc1 (stereo not given)	3.0%	-0.5%	-4.0%	7.6%	-2.7
CC(=O)N1c2ccc(S(=O)(=O)N3CCCCC3)cc2CC1C(=O)NCc1ccc(N(C)C)cc1 (stereo not given)	-23.1%	21.2µM*	-4.3%	3.1%	-1.4
CCOc1cc(CNC(=O)c2ccc(C)c(NC(=O)c3nsc4ccccc34)c2)ccc1OC	8.1%	.	0.4%	1.9%	.
Fc1ccccc1/C=C1\CCCC2=C1NC(=S)NC2c1ccccc1F (stereo not given)	-7.4%	18.9µM*	-0.6%	12.0%	-5.3
COc1ccc(C(=O)CCN2CCN(c3ccc(OC)cc3)CC2)cc1	?	-24.5%	0.3%	-5.0%	9.2
O=C1C[C@H](c2ccc3ccccc3c2)N1S(=O)(=O)c1ccccc1[N+](=O)[O-]	-19.1%	.	1.3%	.	.
Cc1nc(N2CCOCC2)c2c(C(=O)NCCc3ccccc3)c(C)oc2n1	-4.4%	.	-1.2%	6.9%	.
O=C(CCN1CCC(c2ccccc2)C1)c1ccccc1 (stereo not given)	-12.2%	?	0.5%	-6.1%	17.2
CCOC(=O)c1cc(-c2ccc(/C=C3/C(=O)N(c4ccc(C(=O)O)cc4)N=C3C)o2)ccc1Cl	?	0.844µM*	1.4%	-6.1%	-6.0
COc1ccc(S(=O)(=O)Nc2c(C(=O)O)[nH]c3ccc(OC)cc23)c(OC)c1	-27.9%	15µM*	-0.1%	-0.5%	17.9
COc1cc(OC)cc(-c2nc(-c3ccc(Br)cc3)no2)c1	-9.4%	-0.8%	-6.3%	0.6%	73.3
Cc1cccc(OCC(=O)Nc2cccc(OCc3cc(=O)n4cccc(C)c4n3)c2)c1	-6.7%	.	-1.1%	2.5%	.
COc1ccc(OCc2nn3c(-c4ccco4)nnc3s2)cc1	2.1%	-10.8%	-0.5%	0.1%	-15.0
Cc1ccccc1OCC(=O)NN1CCN(C)CC1	-15.6%	-9.1%	-1.7%	-14.8%	6.4
O=[N+]([O-])c1cccc(SSc2cccc([N+](=O)[O-])c2)c1	3.98µM*	0.377µM*	1.9%	?	.
CCCCCc1ccc(C)cc1O	7.4%	.	.	.	.
N#CCNC(=O)C1c2ccccc2Oc2ccccc21	15.1%	3.8%	1.1%	-1.1%	-7.4
CC(O)c1cccc(-c2ccc(CN3C[C@]4(CO)O[C@@H](CO)C[C@@H]4S3(=O)=O)cc2)c1 (stereo not given in full)	?	26.7µM*	3.3%	1.8%	18.9
